Data from ChEMBL document CHEMBL3988442, “University of Dundee, Small-Polar-MMV Screening Library” (2021).
The whole screen tested about 53,000 compounds, of which about 900 (1.7%) showed an effect of 50% or more. Many of the other results were omitted from the sample, so strong results are more common in it than they were.

Tested on: Mycobacterium tuberculosis
Assay: Cornell - Phenotypic assay to identify agents that inhibit growth of Mycobacterium tuberculosis
Format: functional
Parameters: scale not given: direction of the effect not stated beside the values
Settings: 10 mM as filed; unlikely as a test dose

Row | Compound | Percent Effect
1 | Cc1c(-c2nc3cc(S(=O)(=O)N4CCCC4)ccc3n2C)cnn1C | -4.812%
2 | CCCC(=O)N(CCCN1CCOCC1)c1nc2c(Cl)cccc2s1.Cl | 9.811%
3 | Cc1nc(CN2C(=O)CC[C@@H]3[C@H]2CCN3C2CCOC2)cs1.O=C(O)C(F)(F)F (some centres undefined) | 9.813%
4 | CC(C)OCCC(=O)NS(=O)(=O)N1CCOc2ccccc21 | 29.29%
5 | Cl.NCC(=O)N1CCCC1c1n[nH]cc1-c1ccccc1F (centres undefined) | -8.12%
6 | O=C(N1CCOCC1)N1C[C@H]2CN(Cc3nccs3)C[C@H]2C1.O=C(O)C(F)(F)F | 17.29%
7 | CCC(=O)N1CCC(c2nc(N3CCCC3)ncc2S(C)(=O)=O)CC1 | -19.63%
8 | Cc1cc(N2CCN(C3CCOCC3)CC(C(=O)N(C)C)C2)ncn1 (centres undefined) | 3.983%
9 | CC(=O)Nc1nc(C(=O)NC(C)c2cccnc2)cs1 (centres undefined) | -20.46%
10 | COc1cccc([C@@H]2CCN(Cc3cn(C)c4ccccc34)C[C@H]2O)c1 | -6.919%
11 | O=C(NCc1ccccc1)[C@H]1C[C@@H]2CN(C(=O)NC3CCCC3)C[C@H]1O2 | -33.72%
12 | CCCNC(=O)NC(=O)CNc1c(F)cccc1N1CCCC1 | -0.2754%
13 | CC(=O)N1CC(C(=O)NCCc2ncc(C)s2)C1 | 6.986%
14 | Cc1noc(C)c1CCC(=O)Nc1ccn(C)n1 | -3.564%
15 | Cc1ccc(-c2cc(CN3CCCC(Cn4cncn4)C3)on2)cc1 (centres undefined) | 8.833%
16 | Cl.O=C(CCN1CCCCC1)Nc1c2c(cc3c1CCC3)CCC2 | -6.194%
17 | CN([C@@H]1CC[C@@H](N2CCCC2)[C@@H]1O)S(=O)(=O)c1ccccc1 | 24.86%
18 | COc1c(CC2CC(CO)=NO2)c(Br)c2c(c1OC)OCO2 (centres undefined) | -3.025%
19 | CCN(Cc1ccc(C(C)C)cc1)C(=O)c1csc(CN(C)C)n1 | -18.18%
20 | Cc1nc(C)n(CC2CCCCN2CC(=O)NCc2ccccn2)n1 (centres undefined) | 18.51%
21 | Clc1cnc(NCc2ccccc2N2CCOCC2)nc1 | 11.26%
22 | Cc1c(CN2CCc3nc4sccc4c(=O)n3CC2)cnn1C.Cl | 51.95%
23 | O=C(c1cc(C2CCCCC2)no1)N1C[C@H]2C[C@H](O)C[C@H]2C1 | 24.89%

Row | Compound | Percent Effect
24 | CC1CCN(c2ccc(=O)n(CC(=O)NCCc3ccccc3)n2)CC1 | 45.57%
25 | COCc1ccc(CNc2cnn(C(C)(C)C)c(=O)c2Cl)cc1 | 55.73%
26 | CC(Cn1cccn1)NCc1csc(-c2ccccc2)n1 (centres undefined) | 63.3%
27 | CC(C)N(Cc1ccc(Cl)c(Cl)c1)C(=O)CCn1cncn1 | 29.65%
28 | CCN(CC)CCNS(=O)(=O)c1cccc(CSC)c1 | 5.575%
29 | CS(=O)(=O)N1CCCCC1c1ccc(Nc2cnccn2)nc1 (centres undefined) | 21.12%
30 | CSc1[nH]c(=O)c(C(=O)N2CCCC2C2CCCC2)cc1C#N (centres undefined) | 65.7%
31 | COc1cccc(CN(C)C(=O)CCC(=O)c2ccc(Cl)cc2)c1OC | 54.4%
32 | CC(=O)NCCN1CCC(c2cccs2)CC1 | 5.988%
33 | COc1ccc(CN2CCC3(CC(C(=O)NCC(C)C)=NO3)C2)cc1 (centres undefined) | 19.34%
34 | c1ccc(C2CCN(c3cncc(-n4cccn4)n3)CC2)cc1 | 25.96%
35 | Cc1cc2c(cc1Cl)C=CC1(CCN(CC(=O)NC3CCCC3)CC1)O2 | 71.56%
36 | Cc1ccc(-c2noc(C3CCN3C(=O)c3ccc(=O)[nH]n3)n2)s1 (centres undefined) | 58.13%
37 | CN(Cc1cc2cc(F)ccc2[nH]1)c1cc(C2CCCNC2)ncn1 (centres undefined) | 13.11%
38 | OCCN1CCCC(c2cccc(-c3ccccc3F)n2)C1 (centres undefined) | -3.425%
39 | Cc1ccc(-c2nnc(CN3CC(n4cc(C)cn4)C3)o2)cc1 | 82.45%
40 | O=C(c1ccccc1F)N1CC[C@@H]2CN(c3ncccn3)CCO[C@@H]2C1 | 12.82%
41 | Cc1nc(NCCc2ccccc2)cc(C(=O)N2CCCCC2)n1 | -12.22%
42 | Cc1ccc(-c2noc(C3CCN3C(=O)c3ccn(C)n3)n2)s1 (centres undefined) | 54.98%
43 | CN1CCOC(CNCC(=O)NCCc2ccc3c(c2)OCCO3)C1 (centres undefined) | -19.13%
44 | CC(C)CCc1n[nH]c(C(=O)O)c1Cl | -0.9753%
45 | Cc1ccccc1N1CCN(c2ccncn2)C(C)C1 (centres undefined) | 16.47%
46 | COc1ccc(C(=O)N2CCOC(Cc3cccc(C(F)(F)F)c3)C2)o1 (centres undefined) | 107.3%

Row | Compound | Percent Effect
47 | Cc1cccc(C(=O)N2C[C@H](NS(C)(=O)=O)[C@@H]3OCCC[C@@H]32)n1 | 2.201%
48 | CCn1cc2c(n1)CN(Cc1ccc(F)cc1)CC2COCC1CC1.O=C(O)C(F)(F)F (centres undefined) | 11.94%
49 | OC1(CN2CCC(Cc3ncccn3)CC2)CCOCC1 | -20.94%
50 | Cc1noc(C)c1CN(C)Cc1csc(-c2ccc(C(C)C)cc2)n1 | 63.13%
51 | CNC(=O)c1cccc(C2CNCCN2C(=O)C2CCNCC2)c1 (centres undefined) | 0.2477%
52 | O=C(O)C(F)(F)F.O=C(c1c[nH]cn1)N1CCOCC2(C1)CN(c1ccccc1)C(=O)CO2 (centres undefined) | 29.26%
53 | Br.O=C(CN(C1=NCCCC1)c1ccccc1)c1ccc(OC(F)F)cc1 | 62.24%
54 | OCc1ccc(CN(CCCn2ccnc2)Cc2cccnc2)o1 | 33.2%
55 | c1cc(CNCC2CNc3ccnn3C2)cc(OC2CCCCC2)n1 (centres undefined) | -14.29%
56 | Nc1ncc2c(n1)CN(C1CCCC1)C2=O | 100.2%
57 | Cc1nn(C)cc1-c1cc(C(F)(F)F)nc(NC2CCN(C)CC2)n1 | 11.83%
58 | Cn1cc(-c2c(C#N)c(N)nc3c2CCc2[nH]ccc2-3)cn1 | 95.48%
59 | COc1cccc(C(=O)N2C[C@@H](c3ccccc3)[C@@H]3NCCCC[C@@H]32)c1 | 4.696%
60 | Cc1cc2c(=O)n(CCOCCO)cnc2s1 | 14.22%
61 | CN(C)C(=O)CN1C[C@H]2CN(Cc3cccc(F)c3)C(=O)[C@H]2C1.O=C(O)C(F)(F)F | 15.1%
62 | CC(C)N1CCCC1c1nc(N(C)C)ncc1I (centres undefined) | 5.368%
63 | CC(C)(C)C(=O)NCCC(=O)NC(C)(C)c1ccc2c(c1)OCO2 | 11.96%
64 | Cc1cc(C)n(C2CN(Cc3ccccn3)C2)n1 | -9.481%
65 | COCCOc1ccc(NCc2cccc3cn[nH]c23)cn1 | 0.8667%
66 | O=C(CN1CCC2(CC1)NC(=O)c1cc(Br)ccc1N2)NC1CC1 | -67.58%
67 | Cc1cccc(CNC(=O)CC2CCN(C(=O)C(C)C)CC2)n1 | -31.48%
68 | O=C(Nc1cccnc1-n1cc(Br)cn1)C1CCCC1 | -1.816%
69 | O=C(c1ccncc1)N1CCC(Cc2cnc3[nH]ccc3c2)CC1 | -105.2%
